In PubChem BioAssay AID1766 (National Center for Advancing Translational Sciences (NCATS), 2009):
Out of some 290,000 compounds screened, fewer than 10 were called active. Not shown: some 3% with an inconclusive outcome. Calls come from the whole dose curve; as a rule, active = well fitted curve in the direction sought with a large enough effect in the polarisation (not every such curve was filed as active); inconclusive = small, poorly fitted or top-dose-only effect, or effect the other way, or a change in a side signal; inactive = no such curve, though single readings can be large or run the other way; the % refers to the polarisation. These entries were drawn from the full list.

Experiment: qHTS Assay for Inhibitors Targeting the Menin-MLL Interaction in MLL Related Leukemias: Competition With Fluorescein Labeled MLL-derived Peptide; note: % of control where 0% means no effect
Details: Fluorescence polarization, fluorescein-MLL peptide displacement from menin; series mostly up to 61.4 µM; FP activity change: at the top concentration
Text: qHTS Assay for Inhibitors Targeting the Menin-MLL Interaction in MLL Related Leukemias NIH Chemical Genomics Center [NCGC] NIH Molecular Libraries Probe Centers Network [MLPCN] MLPCN Grant: MH084875-01A1 Assay Submitter (PI): Jolanta Grembecka, Tomasz Cierpicki, University of Virginia Translocations of the MLL (Mixed Lineage Leukemia) gene are frequently found in human leukemias affecting both children and adults. Fusion of MLL to one of more than 60 genes results in generation of oncogenic proteins upregulating Hox genes, which are vital to blood cell development. Patients harboring fusion of the MLL gene suffer from aggressive leukemias and respond poorly to available therapies. All of the oncogenic fusion proteins have a preserved N-terminal fragment of MLL that has been identified to interact with menin. It has been recently discovered that association with menin is critical to the leukemogenic activity of the MLL fusion oncoproteins. Selective targeting of the menin-MLL interaction could provide an attractive therapeutic approach to develop novel drugs for MLL-related leukemias. Small molecules blocking the menin-MLL interaction should reverse the oncogenic potential of MLL fusion proteins. We have developed and optimized a fluorescence polarization-based assay for the identification of Menin-MLL inhibitors. The assay was run employing two different MLL-derived peptides. The present assay uses a 12 amino acid peptide labeled with fluorescein at its N-terminus. This peptide consists of the menin high affinity binding motif from MLL and is potently bound by menin. Another peptide with a mutated sequence, labeled with Texas Red, was used in parallel as a less stringent screen for inhibitors.
The Menin protein, the MLL-wild type (w.t.) derived peptide (N-terminal 12 amino acids), the MLL-derived peptide labeled with Texas Red and the MLL-w.t. peptide labeled with Fluorescein were kindly supplied by laboratory of Dr. Jolanta Grembecka, University of Virginia. All protein and peptide solutions were stored in single use aliquots at -80C. The Eu3+ Cyrptate-conjugated mouse monoclonal antibody anti-6 Histidine (Eu3+-AB) and the Streptavidin-XL665 conjugate (XL665) were purchased from Cisbio International (Bedford, MA). All antibody and XL665 conjugate solution stocks were stored in single use aliquots at -20C. The Buffer components for all assays were purchased from Sigma-Aldrich (St. Louis, MO) and Invitrogen (Carlsbad, CA). FP Assay Reagents: 1. FP reaction buffer: 50 mM Tris-HCl pH 7.5, 50 mM NaCl, 1mM DTT. Before use, 0.05% BSA is added. 2. Menin protein, MLL-w.t. labeled with fluorescein, MLL-mutant peptide labeled with texas red. Stored in singe use aliquots at -80C. 3. MLL-w.t. unlabeled peptide as positive control: 10 uM final in FP buffer. FP Assay Procedure: 1. Prepare Menin at 200 nM, MLL-w.t.-fluorescein at 25 nM, and MLL-mutant-texas red at 50 nM mixture in FP buffer. 2. Prepare Menin at 200 nM, MLL-w.t.-fluorescein at 25 nM, MLL-mutant-texas red at 50 nM, and 10 uM MLL-w.t. unlabeled mixture in FP buffer. 3. Prepare MLL-w.t.-fluorescein at 25 nM and MLL-mutant-texas red at 50 nM mixture in FP buffer. 3. Dispense 4 ul per well of reagent in step 1 in columns 2, 4 - 48 in a black 1536 well plate, dispense 4 ul per well of reagents from steps 2 and 3 in columns 1 and 3 respectively. Incubate plate at ambient for 15 minutes. 4. Transfer 23 nl per well of compound to plate and incubate at ambient for 1 hr. 5. Read fluorescence polarization for each label using the PerkinElmer Envision. Envision protocol for fluorescein: FITC FP Dual Enh Mirror, Excitation filter 480, Emission filter (1) P-pol 535, Emission filter (2) S-pol 535 Envision protocol for texas red: FP Dual Enh Mirror, Excitation filter 555, Emission filter (1) P-pol 632, Emission filter (2) S-pol 632

FP activity change, inactive:
O=S(=O)(NCc1ccc(Cl)cc1Cl)c1cccs1 -3.15%, CC(CN1CCCCC1)c1ccccc1 (stereo not given) 4.36%, COc1ccc(/C(C)=N\NC(=O)c2ccc(-c3ccccc3)cc2)c(F)c1 -4.21%, Cc1ccccc1NC(=O)CSc1nc2ccc(Nc3nc(N4CCOCC4)nc(N4CCOCC4)n3)cc2s1 1.23%, CCOC(=O)Nc1ccc2c(c1)N(C(=O)CCCl)c1ccccc1[S@]2=O -0.773%, CSc1nccc(NC(=O)c2ccc(C(C)(C)C)cc2)n1 -1.11%, O=C(c1cc(COc2cccc(C(F)(F)F)c2)on1)N1CCSCC1 1.74%, Oc1ccccc1-c1cc(-c2ccc(Cl)cc2)n[nH]1 -1.42%, CC1CCC2CCCCC2N1C(=O)c1cc([N+](=O)[O-])cc([N+](=O)[O-])c1 (stereo not given) 1.44%, Cc1ccc(C(=O)Nc2nnc(C3=COCCO3)o2)cc1C -0.415%, N#C[C@]1(S(=O)(=O)c2ccccc2)C[C@@H]2ON=C(c3cccc(Br)c3)[C@@H]2C1 6.98%, O=C(N/N=C/c1cccc(OCc2ccccc2)c1)c1ccc(Br)o1 2.42%, N#CC(C#N)=CN=c1ccn(Cc2ccc(Cl)cc2Cl)cc1 -5.78%, FC(F)(F)C1CCCN(c2nsc3ccccc23)C1 (stereo not given) -1.66%, N=c1oc2ccccc2cc1C(=O)NCc1ccccc1 15.1%, COCCCNc1nc2c(-c3cccc(C)c3)nnn2c2ccc(Cl)cc12 -4.76%, O=C(NCCNc1ccccc1[N+](=O)[O-])c1ccccc1F -2.51%, N#CCc1ccc(NC(=O)c2ccccc2C(=O)Nc2ccc(CC#N)cc2)cc1 -1.6%, CCn1cc(CN2CCC(C(=O)Nc3cccc(-c4cccc(Cl)c4)c3)CC2)c(C)n1 -0.667%, Cc1ccc(CCNC(=O)c2ccc3nc4ccccc4c(=O)n3c2)cc1 -0.476%
